This is a sample that favours compounds with a hit; in the whole collection about 1.3% have one here.
Rango dissoc inh – inhibitors of RanGTP-induced Rango-importin beta complex dissociation | Biochemical FRET Rango-importin beta, RanGTP-induced dissociation | Potency, µM (titrated, usually from 46.1 µM) | 340,000 compounds, 0.071% hits | AID 540253; also: nearly all actives have a fitted effect of over 45% in size
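FRET read at 45 min, room temperature: inhibitors block the CFP/YFP signal rise when RanGTP (0.6 uM Ran, 2 mM GTP, 0.2 uM RCC1) frees Rango (0.1 uM) from importin beta (0.25 uM). Pre-read after 5 min compound exposure flags interference.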
Rango complex inh – Rango-importin beta binding inhibition | Rango CFP/YFP FRET sensor + importin beta, 45 min | 340,000 compounds, 0.031% hits | Q14974 | Potency, µM (top dose mostly 92.2 µM); also: nearly all actives have a fitted effect of over 15% in size
Target sequence (Q14974 whole entry, looked up): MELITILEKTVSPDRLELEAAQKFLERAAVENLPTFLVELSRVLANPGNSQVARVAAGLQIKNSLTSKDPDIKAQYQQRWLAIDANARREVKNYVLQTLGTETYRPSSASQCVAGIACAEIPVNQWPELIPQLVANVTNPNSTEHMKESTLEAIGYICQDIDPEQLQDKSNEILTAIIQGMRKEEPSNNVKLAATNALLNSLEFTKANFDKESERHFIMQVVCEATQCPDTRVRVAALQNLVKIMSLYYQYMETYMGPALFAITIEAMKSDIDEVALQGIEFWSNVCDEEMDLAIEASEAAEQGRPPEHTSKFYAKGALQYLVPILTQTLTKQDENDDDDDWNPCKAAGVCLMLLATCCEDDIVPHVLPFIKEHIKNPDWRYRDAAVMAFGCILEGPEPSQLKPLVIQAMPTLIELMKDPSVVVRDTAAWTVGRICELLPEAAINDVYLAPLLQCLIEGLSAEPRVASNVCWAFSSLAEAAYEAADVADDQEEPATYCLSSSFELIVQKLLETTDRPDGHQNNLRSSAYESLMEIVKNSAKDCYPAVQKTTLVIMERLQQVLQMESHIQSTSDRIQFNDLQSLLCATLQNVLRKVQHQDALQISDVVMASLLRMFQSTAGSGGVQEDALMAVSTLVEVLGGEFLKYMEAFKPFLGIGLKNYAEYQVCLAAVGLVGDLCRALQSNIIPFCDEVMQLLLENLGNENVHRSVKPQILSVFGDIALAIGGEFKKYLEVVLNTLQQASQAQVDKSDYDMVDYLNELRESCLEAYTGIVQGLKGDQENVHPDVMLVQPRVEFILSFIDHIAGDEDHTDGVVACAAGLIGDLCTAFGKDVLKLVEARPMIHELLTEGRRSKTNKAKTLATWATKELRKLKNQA
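Inhibition scored from the CFP 486 nm/YFP 530 nm FRET ratio 45 min after adding 0.125 microM importin beta to 50 nM Rango biosensor preincubated 5 min with compound (room temperature, PBS with DTT, Tween-20, BSA). No-importin wells as positive control.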
hERG WT inh – blocks the wildtype human KCNH2 potassium channel; U2OS, BacMam KCNH2, thallium flux FluxOr; stronger effect = lower value; Q12809; 340,000 compounds, 0.37% hits; activity change, % at 1.84 µM;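 active = maximum activity change below -70%; inconclusive = maximum activity change between -70% and -50%; inactive = maximum activity change above -50%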
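U2OS cells were transduced with wild-type KCNH2 virus (2.03 x 10^8 / mL) for 4 h at room temperature, then cultured overnight at 37 C. Thallium flux was read with FluxOr dye. Rate constants were normalized to DMSO controls.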
KCNH2 3.1 block – inhibitors of human KCNH2 3.1 potassium channel isoform; U2OS KCNH2 3.1, thallium flux FluxOr; stronger effect = lower value; activity change, % (tested at about 1.8 µM); 340,000 compounds, 0.95% hits; AID 720553;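 active = maximum activity change below -70%; inconclusive = maximum activity change from -70% to -50%; inactive = maximum activity change above -50%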;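 also: thallium influx rate constant from kinetic fluorescence after stimulation buffer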
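FluxOr-based Tl+ influx in U2OS cells transduced with KCNH2 3.1 virus; rate constants normalized to DMSO controls.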
Of the large screens only hits and unclear results are named; the others gave an inactive call. Unless noted, calls follow the shape of the full dose curve.

Cc1ccc2c(CN3CCN(S(=O)(=O)/C=C/c4ccccc4)CC3)cc(=O)oc2c1	KCNH2 3.1 block -89
CCc1ccc(C(C#N)=CC=Cc2ccccc2)cc1	none (no result: Rango dissoc inh, Rango complex inh)
COc1ccc(OC)c(C2C(C#N)=C(N)Oc3c2c(C)nn3-c2cccc(Cl)c2)c1 (centres undefined)	KCNH2 3.1 block -94
CCOC(=O)C1(Cc2cccc(F)c2)CCN(Cc2cn(CC)nc2C)CC1	none
COc1c(Br)cc(Br)cc1C(=O)Nc1ccccc1N1CCCC1	none
CC(c1nccs1)N(C)C(=O)CCc1nnc(-c2ccc(-c3ccccc3)cc2)o1 (centres undefined)	hERG WT inh -138, KCNH2 3.1 block -161
CCn1c(=O)c2c(nc3n2CCCN3CCc2ccc(OC)c(OC)c2)n(C)c1=O	Rango dissoc inh inconclusive, KCNH2 3.1 block -72
CCCn1c(=O)c2c(nc3n2CCCN3CCc2ccc(OC)c(OC)c2)n(C)c1=O	none
O=C(/C=C/c1cn(CC(O)CN2CCCCCC2)c2ccccc12)c1cccs1 (centres undefined)	Rango dissoc inh inconclusive, Rango complex inh inconclusive, KCNH2 3.1 block -86
O=C(O)C1CCCN1C(=O)C1CCN(S(=O)(=O)c2cccc(C(F)(F)F)c2)CC1 (centres undefined)	none
O=[N+]([O-])c1ccc(CN2CCC(Cc3ccccc3)CC2)cc1	KCNH2 3.1 block inconclusive
COc1ccc(NC(=O)/C=C/c2ccc(OC(F)F)cc2)cn1	KCNH2 3.1 block -75
CC(C)(C)c1ccc(OCCCN2CCCC2)cc1	KCNH2 3.1 block -86
Cc1ccc([N+](=O)[O-])c(OCCN2CCC(Cc3ccccc3)CC2)c1	KCNH2 3.1 block -93.3
Cc1nc(SCC(=O)N2CCCC2=O)c2c(C)c(C)sc2n1	hERG WT inh -90 (no result: Rango dissoc inh, Rango complex inh)
COc1ccc(CN(C(=O)CSc2nnc(-c3c[nH]c4ccccc34)o2)c2ccc(F)cc2)cc1OC	hERG WT inh -280
Cc1cc(Br)ccc1OCCCCN1CCCCC1	KCNH2 3.1 block -89
O=C(Oc1ccc(N(Cc2cccs2)C2=NS(=O)(=O)c3ccccc32)cc1)c1ccc(Cl)cc1	hERG WT inh inconclusive, KCNH2 3.1 block -99
COc1ccc(C2c3[nH]c4ccccc4c3C[C@H]3C(=O)N(C4CCN(Cc5ccccc5)CC4)CC(=O)N23)c(OC)c1 (some centres undefined)	KCNH2 3.1 block inconclusive
COc1ccccc1CNC(=O)CN1C(=O)NC(Cc2ccccc2)(c2ccccc2)C1=O (centres undefined)	none
COC(=O)CSc1nc2c(cnn2-c2ccc(F)cc2)c(=O)[nH]1	none
O=C(CCc1c[nH]c2ccccc12)OCC(=O)c1ccccc1	none (no result: Rango dissoc inh, Rango complex inh)
CCN1CCN(CCC(=O)Nc2cccc(C)c2)CC1	none
COC(=O)CSc1ncc(S(=O)(=O)c2ccccc2)c(=O)[nH]1	KCNH2 3.1 block -131.0
O=C(CS(=O)(=O)c1ccccc1Cl)N1CCOCC1	none
Cc1ccc(NCCC(=O)c2cccs2)cc1Cl	none
CCOc1ccc(-n2c(=S)sc3c(=O)n(-c4ccc(F)cc4)c(SCC(=O)O)nc32)cc1	hERG WT inh -239
O=C1[C@@H]2Cc3c([nH]c4ccccc34)C(c3ccccc3)N2C(=O)CN1C1CCN(Cc2ccccc2)CC1 (some centres undefined)	KCNH2 3.1 block inconclusive
COc1cc(S(=O)(=O)NCc2ccccc2)ccc1Br	none
N#C/C(=C(\O)Cc1ccccc1)c1nc2ccccc2[nH]1	Rango dissoc inh inconclusive
Cc1c(O)ccc2c(CN3CCN(C/C=C/c4ccccc4)CC3)cc(=O)oc12	Rango dissoc inh inconclusive, Rango complex inh inconclusive, hERG WT inh -75, KCNH2 3.1 block -97
CCOC(=O)c1ccc(NC(=O)c2nc[nH]c2C(=O)N[C@@H](C)CO)cc1	KCNH2 3.1 block inconclusive (no result: Rango dissoc inh, Rango complex inh)
O=C(NCc1ccccn1)C(=O)N/N=C/c1ccc2c(c1)OCO2	KCNH2 3.1 block -106
O=C(/C=C/c1ccccc1)Nc1ccc(N2CCCCC2)cc1	KCNH2 3.1 block -81.3
O=C(CSc1nnc(COc2ccccc2)o1)c1ccccc1	KCNH2 3.1 block -99
CCCC(=O)N(CCN1CCOCC1)c1nc2c(C)ccc(C)c2s1	KCNH2 3.1 block -85
Cc1ccc(OCC(=O)OCC(=O)NC2CCCCCC2)cc1C	none (no result: Rango dissoc inh, Rango complex inh)
c1ccc2c(-c3c[nH]c4ccccc34)c3ccccc3nc2c1	Rango dissoc inh inconclusive, Rango complex inh inconclusive
Cc1oc(-c2cccc(Cl)c2)nc1CN1CCC(C(=O)N2CCN(c3ccccc3F)CC2)CC1	KCNH2 3.1 block -91.2
OC(COC(c1ccc(Cl)cc1)c1ccc(Cl)cc1)CN1CCN(c2ccccn2)CC1 (centres undefined)	hERG WT inh active, KCNH2 3.1 block -99
Cc1ccc(C(=O)N(CC(C)C)c2c(N)n(Cc3ccccc3)c(=O)[nH]c2=O)o1	none
CN1CCN(C(=O)c2cnn(-c3ccccc3)c2NC(=O)c2ccc(Br)cc2)CC1	hERG WT inh -79.5, KCNH2 3.1 block -75.8
Cc1ccc(N2C(=O)c3cccc4c(N5CCN(C)CC5)ccc(c34)C2=O)c2cccnc12	Rango dissoc inh inconclusive, Rango complex inh inconclusive
CCN(C(=O)COC(=O)CNC(=O)C1CCCCC1)c1ccccc1	Rango dissoc inh inconclusive
O=C(Nc1ccccc1C(=O)NC1CC1)c1ccccc1F	none
N#CC1(Nc2ccc(S(N)(=O)=O)cc2)CCCC1	none
Cc1nc(SCC(=O)N2CCOCC2)c2c(C)c(C)sc2n1	none
CCC(=O)Nc1cc(C(=O)O)ccc1Sc1ccccc1	KCNH2 3.1 block -116
CCCNC(=O)c1ccc(N2CCC3(CC2)CC(c2cccc(Br)c2)=NO3)c(NC(=O)c2ccc(Br)cc2)c1	hERG WT inh -83, KCNH2 3.1 block -111
CN1C[C@@H]2[C@@H]3C(=O)N(C)C(=O)[C@@H]3[C@](Cc3ccccc3)(C1=O)N2C(=O)c1ccc(Cl)cc1	Rango complex inh inconclusive
COC(C[C@@H](O)C[C@@H](O)[C@@H](C)OCc1ccccc1)OC	KCNH2 3.1 block -222
CCOC(=O)C1(CCOc2ccccc2)CCN(Cc2nccn2CC)CC1	none
C[C@@H]1CN([C@H](C)CO)C(=O)CCCn2nncc2CO[C@H]1CN(C)C(=O)NC1CCCCC1	none (no result: Rango dissoc inh, Rango complex inh)
CCc1noc(C)c1C(=O)N(C)CC(=O)Nc1cccc(OC)c1	none
O=C(COC(=O)COc1ccccc1)NC12CC3CC(CC(C3)C1)C2	none
N#CC1=C(N)C2=C(N3CCCCC3)CCCC2C1(C#N)C#N (centres undefined)	Rango dissoc inh inconclusive, Rango complex inh inconclusive
Cc1c(C(=O)NCc2ccccc2F)oc2ccccc12	none
COc1cc(-n2cnnn2)ccc1S(=O)(=O)N1CCOCC1	hERG WT inh -106, KCNH2 3.1 block -144
Cc1c(C(=O)Nc2ccncc2)oc2ccccc12	none
